# Laboratory results published in PubChem BioAssay AID588382 (National Center for Advancing Translational Sciences (NCATS), 2011).
# Among all 1,300 compounds or so, about 150 (12%) were called active. Inconclusive results (about 30%) are left out. This excerpt belongs to a sample that is enriched for actives. A number with no mark means an inactive call. Calls follow the shape of the dose curve; as a rule, active = well fitted cell-killing curve with a large enough effect; inconclusive = small, poorly fitted or top-dose-only effect, or effect the other way; inactive = flat fitted curve, though single readings scatter.
# Assay: qHTS of small molecules that selectively kill Giardia lamblia: Hit Validation in HepG2 cytotox;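 also: compound exposure lasted overnight at 37 deg C; nearly all actives have a fitted effect of over 55% in size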;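 as to activity change, negative = cytotoxicity: viability measured as cellular ATP by ATPLite luminescence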
# Conditions: cell viability; Potency: HepG2 cytotoxicity; series mostly up to 38.3 µM; activity change, negative = cytotoxicity: at the top concentration
# Summary of the method: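 Counterscreen cytotoxicity: ATPLite luminescence (15 min, room temperature) measured in HepG2 cells exposed overnight at 37 deg C to pin-transferred compound (23 nL) after overnight pre-incubation.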
# % is scaled to controls: 0 for no effect and ±100 for the full control effect; potency is read from the fitted curve at half-maximal effect.
Structure (SMILES),"activity change, negative = cytotoxicity [%]",Potency
N#Cc1c(N2CCN(c3ccc([N+](=O)[O-])cc3)CC2)[n+](=O)c2ccc(Cl)cc2n1[O-],8.84,
CC(C)c1ccc(N=c2c([N+](=O)[O-])nn(-c3ccc4c(c3)OCCO4)n2O)cc1,-4,
COc1cccc([C@@H]2CC=C(C(=O)O)[C@H](c3ccccc3F)N2S(=O)(=O)c2ccc(C)cc2)c1,8.72,
Cc1ccc(N=c2c([N+](=O)[O-])nn(-c3ccccc3)n2O)c(C)c1,-15.1,
CC(Oc1cccnc1[N+](=O)[O-])C(=O)Nc1cccc(Cl)c1 (configuration not stated),9.9,
Cc1c(Cl)cccc1N=c1c([N+](=O)[O-])nn(-c2ccccc2)n1O,11.6,
Cc1ccc(S(=O)(=O)N2[C@@H](c3ccccc3)C(C(=O)O)=CC[C@H]2c2cccc(Cl)c2)cc1,6.16,
O=[N+]([O-])c1ccccc1S(=O)(=O)Oc1ccccc1/C=N/n1cnnc1,-19,
CC(C)CC(=O)NC(=S)NNC(=O)c1ccc([N+](=O)[O-])cc1,-5.24,
CCC(=O)Nc1nc(-c2cc([N+](=O)[O-])cs2)cs1,22.8,
CCCc1ccc(-c2cc(C(=O)N/N=C/c3ccc([N+](=O)[O-])o3)c3ccccc3n2)cc1,,3.29 µM (active)
Cc1ccccc1C(=O)N/N=C/c1ccc([N+](=O)[O-])s1,,18.5 µM (active)
COc1ccc2oc(=Nc3ccccc3)c(-c3nc4ccccc4[nH]3)cc2c1,,7.36 µM (active)
Cc1nonc1OCCn1c([N+](=O)[O-])cnc1C,0.594,
COc1ccccc1NC(=O)COc1cccnc1[N+](=O)[O-],0.838,
O=C(COc1cccnc1[N+](=O)[O-])Nc1ccc(F)cc1,4.27,
COC1C(OC(=O)/C=C/C=C/C=C/C=C/C(=O)O)CCC2(CO2)C1C1(C)OC1CC=C(C)C (configuration not stated) (tested in a mixture with another compound),21.4,
COc1ccc(-c2ncn(CCC#N)c2[N+](=O)[O-])cc1,5.4,
O=c1c(-c2cccc([N+](=O)[O-])c2)[n+]([O-])c2ccccc2n1O,15.3,
Nc1nc(Cl)nc2c1ncn2[C@H]1C[C@H](O)[C@@H](CO)O1,-5.68,
C(=C\c1nc2ccccc2s1)/c1ccc2c(c1)OCO2,,2.07 µM (active)
COc1ccc2cc(-c3cc(C(=O)OCC(=O)Nc4c(C)n(C)n(-c5ccccc5)c4=O)c4ccccc4n3)ccc2c1,,0.464 µM (active)
Cc1cccc(-n2ncc3c(N4CCCC4)ncnc32)c1,,2.07 µM (active)
Cc1ccc(NC(=O)COc2cccnc2[N+](=O)[O-])cc1S(=O)(=O)N1CCCCC1,-2.65,

Structure (SMILES),"activity change, negative = cytotoxicity [%]",Potency
CC(=O)N1CCc2c(sc(NC(=O)c3ccc([N+](=O)[O-])o3)c2C#N)C1,,3.29 µM (active)
Cc1cc(C)cc(Oc2ccc(NC(=O)C3CC=CCC3C(=O)O)cc2)c1 (configuration not stated),-0.27,
Cc1nc2ccccc2n1/N=C/c1ccc([N+](=O)[O-])s1,,16.5 µM (active)
O=[N+]([O-])c1ccc(CN2CCN(c3ccc(Cl)cc3)CC2)o1,2.99,
CN(C(=O)CSc1nc2ccc([N+](=O)[O-])cc2s1)C1CCS(=O)(=O)C1 (configuration not stated),-1.9,
COc1ccc2c3n([n+]([O-])c2c1)CCN=C3c1ccc(C)cc1,6.07,
Cc1cc(C(=O)N/N=C/c2ccc(O)c([N+](=O)[O-])c2)n[nH]1,4.19,
CCN(CC)CCCC(C)Nc1c2ccc(Cl)cc2nc2ccc(OC)cc12 (configuration not stated),,4.65 µM (active)
C=C1C=C(C)n2ncc(C(=O)Nc3ccc(C)cn3)c2N1,-8.35,
O=C1c2ccccc2C(=O)c2c1ccc1c(=O)n(C3CCCCC3)[nH]c21,0.154,
CCCOC(=O)/C(=C\c1ccc([N+](=O)[O-])o1)NC(=O)c1ccccc1,-5.09,
CC(=O)NC(Cc1ccccc1F)C(=O)NC1CCN(c2ncccc2[N+](=O)[O-])CC1 (configuration not stated),6.4,
CCCCC12CN3CC(C)(CN(C1)C3c1ccc([N+](=O)[O-])o1)C2=O (configuration not stated),-4.07,
Cc1ccc(C(=O)c2c3ccc([N+](=O)[O-])cc3[n+]([O-])n2CCC(N)=O)cc1,19,
CC(NC(=O)COc1cccnc1[N+](=O)[O-])c1ccc(Cl)cc1 (configuration not stated),1.74,
NS(=O)(=O)c1ccc(Nc2ncccc2[N+](=O)[O-])cc1,7.7,
[O-][n+]1c2ccccc2c2n1CCN=C2c1ccc(Cl)cc1,1.04,
O=C(Nc1cccc2ccccc12)C12CC3CC(C1)CC(n1cnc([N+](=O)[O-])n1)(C3)C2,-8.67,
Cc1ccc(CN=c2c([N+](=O)[O-])nn(-c3ccc(Cl)cc3)n2O)cc1,3.22,
CCCC12CN3CC(C)(CN(C1)C3c1ccc([N+](=O)[O-])o1)C2=O (configuration not stated),23.5,
CC(=O)c1ccc(NC(=O)COC(=O)c2ccccc2N=Nc2ccc(N(C)C)cc2)cc1,8.9,
CCN(CC)S(=O)(=O)c1cccc(N=Nc2c(O)c3ccccc3oc2=O)c1,3.89,
Cn1nc(N)c2c(-c3ccccc3)c(C#N)c(N)nc21,6.82,
